BoNT A protease – blocks Botulinum neurotoxin A light chain protease. 0.17% of 360,000 active. multiplex microsphere protease substrate cleavage, flow cytometry. inhibition, % at 10 µM
Bead autofluor – compound fluorescence in toxin protease inhibitor counterscreen; fluorescence intensity (concentration not given with the values); compound autofluorescence counterscreen, microsphere flow cytometry; stronger effect = higher value; 3.1% of 360,000 active; AID 624483; in the data active = fluorescence intensity above about 16000; inconclusive = no clear call, values can overlap the other calls
BoNT-F LC inh – BoNT F light chain protease inhibition | Multiplex microsphere protease cleavage assay, flow cytometry | 0.22% of 360,000 active | inhibition, % at 10 µM; in the data active = inhibition above about 35%, passing the limit was not always enough; inconclusive = no clear call, values can overlap the other calls
MazEF act – MazEF (E. coli) toxin RNase activation; P0AE70; FAM/BHQ RNA-DNA oligo cleavage fluorescence, 5 h; activation, % at 20 µM; 0.32% of 350,000 active; AID 504720; in the data active = activation above about 50%
Target sequence (P0AE70 whole entry, looked up): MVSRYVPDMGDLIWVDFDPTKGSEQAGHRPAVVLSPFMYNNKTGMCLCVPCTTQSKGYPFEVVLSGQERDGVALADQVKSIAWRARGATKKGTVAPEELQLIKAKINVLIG
PfHsp40 rescue – rescue of PfHsp40-mediated yeast toxicity; S. cerevisiae expressing PfHsp40, growth rescue, ATP luminescence; growth rescue, % at 12.5 µM; 0.68% of 340,000 active; AID 504582; in the data active = growth rescue above about 28%, passing the limit was not always enough; inconclusive = no clear call, values can overlap the other calls;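 also: yeast W303a lacking pdr1 and pdr3 grown in galactose medium; growth measured after three days at 30 °C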
Anthrax LF prot – inhibitors of Bacillus anthracis lethal factor protease | P15917 | multiplex microsphere protease cleavage assay, LF | inhibition, % at 10 µM | 0.12% of 360,000 active | AID 588501
Each line names hits and unclear results; the compound was inactive in the other large screens; ! = a repeat was not active. A selection: hits, their analogues and other compounds. The true share with any hit is near 4.3%. Rule as the data show it, unless noted: active = inhibition above about 30%; inconclusive = no clear call, values can overlap the other calls; inactive = below that.

O=C(NCc1ccccc1)c1cccc(OCC(=O)N2CCN(C(=O)c3ccco3)CC2)c1	BoNT A protease inconclusive, Bead autofluor 20088
Cc1ccc2nc(N3C(=O)C(O)=C(C(=O)c4cc5ccccc5o4)C3c3cccs3)sc2c1 (stereo unspecified)	MazEF act 80
COc1ccc(Cn2c(O)c(/C=N/NC(=O)c3ccccc3O)c(=O)[nH]c2=O)cc1	none
COc1ccc(-c2nnc(SCc3c(C)noc3C)n2N)cc1OC	Bead autofluor 19531
CCCCC1CC1C(=O)Nc1ccc(OC)c(OC)c1 (stereo unspecified)	Bead autofluor 16567
CCN(CC)c1ccc2cc(C(C)=O)c(=O)oc2c1	none
CCCCNC(=O)c1ccc(CS(=O)(=O)c2ccc(OC)cc2)o1	none
Cc1cccc(NC(=O)CSc2nnc(-c3ccccc3)n2N)c1	BoNT A protease inconclusive, Bead autofluor 20752
O=[N+]([O-])c1nn(-c2cccc(Cl)c2)n(O)c1=NCc1cccnc1	BoNT-F LC inh 35.0
O=c1[nH]c2cc3c(cc2cc1C(c1nnnn1CC1CCCO1)N1CCCC1)OCO3 (stereo unspecified)	none
CCc1c(C)sc(NC(=O)c2ccco2)c1C(=O)N1CCOCC1	none
Cc1cc(C)c2nc(SCC(=O)Nc3cc(C)on3)c(C#N)cc2c1	MazEF act 59
CCN(CC(=O)NCc1cccs1)C(=O)c1ccc(S(=O)(=O)Nc2ccccc2F)cc1	none
Cn1c(C(=O)NCc2ccc3c(c2)OCO3)cc2sccc21	Bead autofluor 17632
O=C(c1cc(-c2ccc(Cl)c(Cl)c2)on1)N1CCN(c2ccccc2)CC1	Bead autofluor 21958
CCCCc1cc(=O)oc2c(CN3CCCC3)c(O)ccc12	Bead autofluor 20462
CC(=O)NCCc1nc2cc(NC(=O)c3ccc(F)cc3)ccc2n1C	none
COCCOC(=O)C1=C(C)Nc2nc(C)nn2C1c1ccc(F)cc1 (stereo unspecified)	BoNT A protease inconclusive, Bead autofluor 18889!
Cn1c(-c2cc3ccc(OC(=O)C(C)(C)C)cc3oc2=O)nc2ccccc21	Bead autofluor 16715
N#C/C(=C/C1=C(N2CCOCC2)C(=C/c2cccc([N+](=O)[O-])c2)/CC1)C(=O)Nc1ccccc1F	MazEF act 636
CCOc1ccc(NC(=O)NCCCSC2CCCCC2)cc1	Bead autofluor 22514
CCOC(=O)c1[nH]c(C)c(C(=O)OCC(=O)NC(=O)NC(C)(C)C)c1C	Bead autofluor 20160
O=c1cc(CO)oc(C(Nc2ccccn2)c2ccc(C(F)(F)F)cc2)c1O (stereo unspecified)	PfHsp40 rescue 128
Cc1ccc(NC(=O)Cn2ccc(=O)[nH]c2=O)cc1	none
CCN(CCCNC(=O)c1nn(C)c2c1CS(=O)(=O)c1ccccc1-2)Cc1ccccc1	none
Cc1cccc(Nc2nc(-c3ccc(O)cc3O)cs2)n1	PfHsp40 rescue 121
CCC(=O)NC(c1ccc(C)cc1)c1cc([N+](=O)[O-])c2cccnc2c1O (stereo unspecified)	none
Cc1c(NC(=O)C(C)Sc2ccc3ccccc3n2)c(=O)n(-c2ccccc2)n1C (stereo unspecified)	none
CSc1ccc(CN(C)C(=O)CNC(=O)c2sc3ccccc3c2Cl)cc1	none
CCOC(=O)c1ccc2c(c1)N(Cc1ccccc1C)C(=O)c1ccccc1S2=O (stereo unspecified)	Bead autofluor 22107
COCCCNC(=O)CSc1nc2ccccc2c(=O)n1CCCC(=O)NCC1CCCO1 (stereo unspecified)	BoNT A protease inconclusive, Bead autofluor 22765
CC(Sc1ncn[nH]1)C(=O)Nc1cc(C(F)(F)F)ccc1Cl (stereo unspecified)	none
CCOc1cccc(C2C(C(=O)c3ccc(C)o3)=C(O)C(=O)N2c2nccs2)c1 (stereo unspecified)	MazEF act active
COc1ccc(C2C(C(=O)c3cccs3)=C(O)C(=O)N2c2nncs2)cc1 (stereo unspecified)	BoNT A protease inconclusive, Bead autofluor 22479
COc1ccc(CNC(=O)CCCCCn2c(SCC#N)nc3cc4c(cc3c2=O)OCO4)cc1	BoNT A protease inconclusive, Bead autofluor 19698
Cn1c(CN2CCCC2)nc2cc(NC(=O)c3ccc(Cl)cc3)ccc21	none
O=c1c2ccccc2c2ccccc2c(=O)n1CC1CCCO1 (stereo unspecified)	none
Cc1ccccc1C(=O)NNS(=O)(=O)c1ccc(F)cc1	none (no result: PfHsp40 rescue)
COC(=O)C1C(=O)C2=C(CC1C)NC(C)=C(C(=O)OC1CCCC1)C2c1ccc(N(C)C)cc1 (stereo unspecified)	none
COc1ccc(C(=O)CC(=O)c2ccc(C(C)(C)C)cc2)cc1	none
O=C(CC(C(=O)O)N1CCOCC1)Nc1ccc(Cl)cc1 (stereo unspecified)	Bead autofluor 19713
O=C(N/N=C/c1c(O)n(CCc2ccccc2)c(=O)[nH]c1=O)c1ccccc1O	none
CN(CCOc1ccccc1)C(=O)CCc1c[nH]c2ccccc12	none
CCCCc1cc(=O)oc2c(CN(C)C)c(O)c(Cl)cc12	Bead autofluor 23705
CCCc1nc(SCC(N)=O)[nH]c(=O)c1CC	Bead autofluor 22995
O=Cc1c(NC2CCCCC2)c2ccccc2[nH]c1=O	none
CC(=O)N1CCN(Cc2nc3cc(NC(=O)C4CCCCC4)ccc3n2C)CC1	BoNT A protease inconclusive, Bead autofluor 20181
Brc1ccc(CNCc2cccs2)cc1	none
Oc1ccc(/C=C/c2nc(-c3ccccc3O)n(-c3ccccc3)n2)cc1	Bead autofluor 24194
COc1ccc(-c2nc(C3CCCCC3)no2)cc1OC	Bead autofluor 22056
Cc1nc(NCCOc2ccccc2)sc1C(=O)Nc1ccccc1	BoNT-F LC inh inconclusive
CCN1CCN(Cc2cc(Br)cc(OC)c2O)CC1	Bead autofluor 22198
Cc1ccc(Cc2c(-c3ccc(C#N)cc3)nc3c(C)cc(Br)cn23)cc1	none (no result: MazEF act, PfHsp40 rescue)
CCOC(=O)c1c[nH]c2c3c(ccc2c1=O)CCCC3	Bead autofluor 21559
O=C(CSc1nc2ccc(Cl)cc2[nH]1)c1ccc2c(c1)OCO2	none
Cc1c(NC(=O)c2ccccc2N)cccc1C(=O)O	Bead autofluor 20340
Cn1cc([N+](=O)[O-])c(C(=O)Nc2ccc(-c3nc4ccccc4o3)cc2)n1	none
COc1ccc(CN2CCNC(=O)C2CC(=O)N2CCCN(C(C)=O)CC2)cc1OC (stereo unspecified)	none
O=C(NCCCn1ccnc1)Nc1ccc(Cl)cc1	BoNT A protease inconclusive, Bead autofluor 24742
COc1ccccc1Cc1noc(C(C)(C)NC(=O)c2ccccc2)n1	Bead autofluor 17677
Cc1ccc(NC(=O)NC(=O)CSc2nnnn2C)c(C)c1	Bead autofluor 20545
CC(C)Nc1nnc(SCC(=O)Nc2sccc2C#N)s1	none
CCC1=NN2C(=N)/C(=C\c3ccc(OCCOc4ccc(NC(C)=O)cc4)cc3)C(=O)N=C2S1	Anthrax LF prot 51.4
COc1ccc2c(c1)C1=NN(/C(C)=C/C(C)=O)C(c3ccc(F)cc3)C1CC2 (stereo unspecified)	none
CC(Oc1ccc(Cl)cc1Cl)c1nc(-c2ccc(NC(=O)c3cccnc3)cc2)no1 (stereo unspecified)	none
O=C1CCC(C(=O)OCc2ccccc2)N1 (stereo unspecified)	Bead autofluor 24033
Cc1ccc2cccc(NC(=S)NC(=O)c3ccccc3)c2n1	none
O=C(NC1CCC(O)CC1)c1ccc(NS(=O)(=O)c2cccc([N+](=O)[O-])c2)cc1 (stereo unspecified)	none
Cc1cc(NC(=O)C(C)SCC(=O)Nc2cc(C(F)(F)F)ccc2N2CCOCC2)no1 (stereo unspecified)	Bead autofluor inconclusive
NCCc1c[nH]c2ccccc12	none
Cc1ccc(OCC(=O)N2CCCCC2)c(Br)c1	Bead autofluor 17161

Assay outcomes deposited in PubChem by several laboratories.
